Here are results for seven molecules from PubChem BioAssay (NCATS).

In test [1] the target is Transient receptor potential cation channel subfamily V member 1 (Homo sapiens) (UniProt Q8NER1). Description: HTS Assay for Compounds that Act as Enhancers of the Vanilloid Receptor 1 (AID 488979). Further: 0% is about no effect. Put shortly:
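Calcium influx kinetics via Fluo-8 (480/520 nm) in TRPV1-expressing cells, 2000/well cultured overnight at 35.5C. Compound-alone read 3 min (agonist phase), followed by EC20 capsaicin challenge for 2 min (enhancer phase).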

For test [2], the target named is Thyrotropin receptor (Homo sapiens) (UniProt P16473). Briefly: qHTS Assay for Antagonists of the Thyroid Stimulating Hormone Receptor (AID 488980). Further: series mostly up to about 58 µM; 0% is about no effect. A digest of the protocol: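 TSHR-transfected HEK293 cells (2000/well) in HEPES-buffered HBSS with 70 uM RO 20-1724 were stimulated with 4 nM TSH (EC80, final) in the presence of compound. cAMP was measured by HTRF competition after lysis and 30 min at RT.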
Sequence of Thyrotropin receptor (Homo sapiens) (P16473 whole entry, looked up): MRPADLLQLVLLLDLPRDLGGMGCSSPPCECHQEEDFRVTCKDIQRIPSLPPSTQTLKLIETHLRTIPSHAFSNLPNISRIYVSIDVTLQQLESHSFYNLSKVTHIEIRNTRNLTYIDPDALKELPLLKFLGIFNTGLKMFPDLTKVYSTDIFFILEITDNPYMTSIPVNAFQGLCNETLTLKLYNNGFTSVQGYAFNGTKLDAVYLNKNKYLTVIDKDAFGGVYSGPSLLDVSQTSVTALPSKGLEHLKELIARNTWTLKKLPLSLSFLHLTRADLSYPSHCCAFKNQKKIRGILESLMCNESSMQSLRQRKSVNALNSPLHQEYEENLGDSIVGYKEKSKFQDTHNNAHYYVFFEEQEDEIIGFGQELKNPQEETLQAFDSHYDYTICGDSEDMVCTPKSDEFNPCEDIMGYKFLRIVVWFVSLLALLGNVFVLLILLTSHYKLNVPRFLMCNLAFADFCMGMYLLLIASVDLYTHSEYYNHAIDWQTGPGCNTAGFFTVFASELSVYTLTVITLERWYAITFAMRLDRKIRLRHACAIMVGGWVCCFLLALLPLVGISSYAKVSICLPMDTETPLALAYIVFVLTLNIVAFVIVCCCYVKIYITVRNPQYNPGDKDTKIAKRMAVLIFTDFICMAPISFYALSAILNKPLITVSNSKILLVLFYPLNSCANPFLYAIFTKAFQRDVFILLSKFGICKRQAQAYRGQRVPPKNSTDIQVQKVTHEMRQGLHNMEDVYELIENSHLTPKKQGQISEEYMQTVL

The target of test [3] is D(1A) dopamine receptor (Homo sapiens) (UniProt P21728). Description: HTS Assay for Allosteric Agonists of the Human D1 Dopamine Receptor: Primary Screen for Agonists (AID 488981). Further: 0% is about no effect. A digest of the protocol:
(§1)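 Calcium flux in an inducible, force-coupled HEK293 Trex D1 line (overnight at 30 C): agonist mode is the 180 s kinetic read after compound; potentiator mode is the following 180 s read after dopamine at EC20.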

Test [4] has the same target. Briefly: HTS Assay for Allosteric Agonists of the Human D1 Dopamine Receptor: Primary Screen for Potentiators (AID 488982). Further: 0% is about no effect. A digest of the protocol:
as §1

Test [5] has the same target. Description: HTS Assay for Allosteric Agonists of the Human D1 Dopamine Receptor: Primary Screen for Antagonists (AID 488983).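 Further: calcium flux response to an EC80 dopamine challenge measured with no-wash dye; nearly all actives have a fitted effect of over 65% in size.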 Further: potency means the concentration at half of the fitted maximal effect. A digest of the protocol: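 Calcium-flux read-out in inducible HEK293 T-REx cells expressing D1, dye-loaded 30–90 min at room temperature. Kinetic reads: 180 s after compound (agonist phase), then 180 s after an EC80 dopamine challenge.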
The target in test [6] is ATPase family AAA domain-containing protein 5 (Homo sapiens) (UniProt Q96QE3). Description: Validation screen for small molecules that inhibit ELG1-dependent DNA repair in human embryonic kidney (HEK293T) cells expressing luciferase-tagged ELG1 (AID 493107). Further: nearly all actives have a fitted effect of over 70% in size. Further: potency means the concentration at half of the fitted maximal effect. A digest of the protocol:
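Luciferase read-out, ONE-Glo, 30 min at room temperature, follows 16 h co-exposure at 37 C of compound and the DNA-damaging agent 5-fluorouridine. Cells: HEK293T with ELG1-luciferase fusion, 2,000 per well, DMSO as vehicle.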

The target of test [7] is Thyrotropin-releasing hormone receptor (Homo sapiens) (UniProt P34981). Briefly: qHTS for Small Molecule Agonists and Allosteric Enhancers of Human TRH Receptor: Validation Screen for Agonists (AID 493127;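 active means calcium activation more than 3 SD above the typical response in the agonist read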;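 further: intracellular calcium rise by fluo-8 fluorescence before TRH EC20 addition; 0% is about no effect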). The following applies: TRH receptor agonist cell assay; at 2 µM; stronger effect = higher value. A digest of the protocol: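 Compound-evoked intracellular calcium release in fluo-8-loaded TRHR cells, read kinetically on FDSS (Ex 480/Em 530, 1 s/cycle) after 23 nL pintool transfer. Agonist phase preceded 10 nM TRH EC20 addition.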
Sequence of Thyrotropin-releasing hormone receptor (Homo sapiens) (P34981 whole entry, looked up): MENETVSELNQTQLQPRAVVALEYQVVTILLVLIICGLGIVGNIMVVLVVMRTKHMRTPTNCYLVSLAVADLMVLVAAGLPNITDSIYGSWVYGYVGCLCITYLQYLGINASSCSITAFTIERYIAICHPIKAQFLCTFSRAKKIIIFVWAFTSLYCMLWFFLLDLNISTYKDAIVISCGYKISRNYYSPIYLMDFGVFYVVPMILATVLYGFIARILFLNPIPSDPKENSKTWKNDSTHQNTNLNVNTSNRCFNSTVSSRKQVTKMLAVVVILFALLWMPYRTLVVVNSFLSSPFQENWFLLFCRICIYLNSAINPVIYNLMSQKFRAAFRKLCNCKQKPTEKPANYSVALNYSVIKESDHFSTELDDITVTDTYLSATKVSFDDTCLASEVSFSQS

A short description of test [8]: Nrf2 qHTS screen for inhibitors: Validation (AID 493153; active means well fitted inhibition curve with a large enough effect in the main read-out, with a control signal flat, not every such curve was filed as active). The conditions noted are these: Potency: luciferase luminescence; viability change: measured here: cytotoxicity max response. A digest of the protocol: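 Concentration-response on A549 ARE_Fluc reporter cells exposed 18-24 h at 37 C, 5% CO2. Cytotoxicity read first by CellTiter-Fluor fluorescence (Ex 405/Em 525), then Nrf2 inhibition by BugLite luminescence after 15 min.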

A short description of test [9]: qHTS for Inhibitors of Cell Surface uPA Generation: Validation Assay (AID 493164).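 Further: RAW 264.7 macrophage cells exposed to compound for 18 h; 0% is about no effect.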 A digest of the protocol:
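ATP-Lite luminescence read-out: ATP remains high when uPA activity-dependent LF translocation into the cytoplasm is blocked. RAW 264.7 cells, 18 h compound exposure at 37 C; 7-point titration, 2.45 nM to 38.3 uM final.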

Test [10] deals with Galactokinase (Homo sapiens) (UniProt P51570). Briefly: qHTS Validation Assay for Inhibitors of Human Galactokinase (GALK) (AID 493189). Further: 0% is about no effect. Put shortly: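 GALK (5 nM) with 35 uM ATP and 100 uM galactose in HEPES pH 8.0 with MgCl2, NaCl, DTT and BSA. Reaction ran 1 h at room temperature. Residual ATP read by Kinase-Glo Plus luminescence.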
Sequence of Galactokinase (Homo sapiens) (P51570 whole entry, looked up): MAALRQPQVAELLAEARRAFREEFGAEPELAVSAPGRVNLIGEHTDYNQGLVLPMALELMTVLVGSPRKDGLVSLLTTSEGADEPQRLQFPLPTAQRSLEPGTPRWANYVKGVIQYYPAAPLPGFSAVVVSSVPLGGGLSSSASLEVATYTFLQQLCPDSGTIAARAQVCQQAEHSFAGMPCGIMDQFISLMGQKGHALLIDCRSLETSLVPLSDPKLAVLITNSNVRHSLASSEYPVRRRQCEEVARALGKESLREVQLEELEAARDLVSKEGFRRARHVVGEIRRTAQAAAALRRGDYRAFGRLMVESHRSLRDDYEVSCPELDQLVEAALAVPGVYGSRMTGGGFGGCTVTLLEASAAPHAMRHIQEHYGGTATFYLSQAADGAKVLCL
Test [11] is described as follows: Validation screen for small molecules that induce DNA re-replication in SW480 colon adenocarcinoma cells (AID 504364). Further: 0% is about no effect. A digest of the protocol:
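Image-based DNA content read-out: Hoechst stain 40 min, total nuclear fluorescence intensity (ex 405 nm, em 500-530 nm) after 48 h compound exposure of 250 SW480 cells/well at 37 C, 5% CO2, versus DMSO vehicle.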

Test [12] addresses Peptidyl-prolyl cis-trans isomerase NIMA-interacting 1 (Homo sapiens) (UniProt Q13526). Briefly: qHTS Validation Assay to Find Inhibitors of Pin1 (AID 504536; active means well fitted inhibition curve with a large enough effect in the polarisation, with a control signal flat, not every such curve was filed as active; the % refers to the polarisation; further: potency means the concentration at half of the fitted maximal effect). Put shortly: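 Fluorescence polarization competition: compounds (titration) displace HiFluor-488-labeled Pin1-1b peptide from Pin1 (0.3 uM final) in pH 7.5 HEPES buffer with DTT, 10 min at room temperature; %Activity normalized to no-enzyme wells, curves fitted.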

Test [13] has as its target Phosphoglycerate kinase, glycosomal (Trypanosoma brucei brucei) (UniProt P07378). Description: qHTS Validation Assay to Find Inhibitors of Phosphoglycerate Kinase (AID 504547).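 Further: control wells lack PGK and mark full inhibition.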 A digest of the protocol:
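Luminescence end-point (Kinase-Glo Plus, 10 min) after a 60 min room-temperature coupled reaction. GAPDH at 100nM final supplies 1,3-BPG to PGK. Buffer: 100mM TEA pH 7.6, 5mM MgCl2, 0.01% Tween-20. Wells lacking PGK served as controls.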

Test [14] concerns the target phosphoglycerate mutase (Leishmania major) (UniProt Q4Q090). Briefly: qHTS Validation Assay to Find Inhibitors of Phosphoglycerate Mutase (AID 504548). Further: series mostly up to about 58 µM; on the % scale 0 is the no-effect control and ±100 the full control effect. The conditions noted are these: Potency: inhibition qHTS. A digest of the protocol:
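Luminescent end-point read-out via Kinase-GloPlus after a 10-minute development. Reaction: 1.25nM Leishmania major PGAM with substrate and compound, 45 minutes at room temperature in TEA buffer (pH 7.6) with MgCl2 and Tween-20.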

In test [15] the target is Ubiquitin carboxyl-terminal hydrolase 1 (Homo sapiens) (UniProt O94782). Briefly: Inhibitors of USP1/UAF1: Pilot qHTS (AID 504865). Further: nearly all actives have a fitted effect of over 35% in size. Further: potency means the concentration at half of the fitted maximal effect. A digest of the protocol: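 USP1/UAF1 complex at 1 nM preincubated 15 min at room temperature with compound, then Ub-Rho substrate added at 150 nM final. Fluorescence (480/540 nm) read kinetically in 50 mM HEPES pH 7.8, 0.5 mM EDTA, 1 mM TCEP, 0.1 mg/ml BSA, 0.01% Tween-20.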
Sequence of Ubiquitin carboxyl-terminal hydrolase 1 (Homo sapiens) (O94782 whole entry, looked up): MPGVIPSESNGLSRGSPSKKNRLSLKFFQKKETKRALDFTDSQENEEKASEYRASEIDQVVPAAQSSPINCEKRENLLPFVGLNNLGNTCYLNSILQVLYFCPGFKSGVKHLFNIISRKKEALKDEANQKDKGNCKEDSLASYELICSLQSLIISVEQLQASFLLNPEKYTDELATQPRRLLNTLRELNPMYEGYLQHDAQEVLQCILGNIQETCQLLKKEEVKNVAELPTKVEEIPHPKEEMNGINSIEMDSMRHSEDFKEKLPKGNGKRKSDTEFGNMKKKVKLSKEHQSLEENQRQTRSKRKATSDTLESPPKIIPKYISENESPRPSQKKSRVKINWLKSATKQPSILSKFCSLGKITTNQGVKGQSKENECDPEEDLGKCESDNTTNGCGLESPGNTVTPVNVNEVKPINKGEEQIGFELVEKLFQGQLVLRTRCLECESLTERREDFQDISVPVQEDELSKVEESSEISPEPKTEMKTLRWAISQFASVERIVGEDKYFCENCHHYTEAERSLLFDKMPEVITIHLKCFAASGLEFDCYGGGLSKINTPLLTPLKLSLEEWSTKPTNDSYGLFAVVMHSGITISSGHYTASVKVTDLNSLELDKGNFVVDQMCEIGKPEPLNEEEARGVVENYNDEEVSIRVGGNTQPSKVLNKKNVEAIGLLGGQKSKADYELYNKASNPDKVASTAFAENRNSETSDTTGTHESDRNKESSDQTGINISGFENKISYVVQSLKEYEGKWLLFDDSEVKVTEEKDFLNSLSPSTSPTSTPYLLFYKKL

Test [16] can be described thus: qHTS for Inhibitors of ATXN expression: Validation of Cytotoxic Assay (AID 588349). Further: on the % scale 0 is the no-effect control and ±100 the full control effect. Put shortly: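 Cytotoxicity counter-screen: ATP-based luminescent viability (CellTiter Glo) after 72 hr exposure of HEK293 cells to a compound titration at 37 degrees C.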
The nature of test [17]: Validation screen for small molecules that induce genotoxicity in human embryonic kidney (HEK293T) cells expressing luciferase-tagged ELG1 (AID 493106). Further: 0% is about no effect. A digest of the protocol: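 ELG1-luciferase reporter readout (ONE-Glo, 30 min, room temperature) after 16 hr compound treatment at 37 °C of HEK293T cells at 2,000 per well. Rising luminescence flags genotoxic stress.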
A short description of test [18]: qHTS for Inhibitors of ATXN expression: Validation (AID 588378). Further: nearly all actives have a fitted effect of over 75% in size. Further: potency means the concentration at half of the fitted maximal effect. Put shortly:
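HEK293 cells carrying ATXN2-firefly luciferase reporter, treated with compound 24 h at 37 °C. Viability read first by CellTiter-Fluor (405/525 nm), then reporter expression by Bright-Glo luminescence; controls were a known ATXN2 expression inhibitor and a luciferase inhibitor.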

Each structure is given as a SMILES string. Results filed as inconclusive are left out. Calls of active or inactive are those of the source. Unless noted, the call rests on the fitted dose curve; in most records, active means well fitted curve in the direction sought with a large enough effect; inconclusive means small, poorly fitted or top-dose-only effect, or another doubt; inactive means no such curve, though single readings can be large; an effect the other way counts as inactive or inconclusive.

Sequence of phosphoglycerate mutase (Leishmania major) (Q4Q090 1-553): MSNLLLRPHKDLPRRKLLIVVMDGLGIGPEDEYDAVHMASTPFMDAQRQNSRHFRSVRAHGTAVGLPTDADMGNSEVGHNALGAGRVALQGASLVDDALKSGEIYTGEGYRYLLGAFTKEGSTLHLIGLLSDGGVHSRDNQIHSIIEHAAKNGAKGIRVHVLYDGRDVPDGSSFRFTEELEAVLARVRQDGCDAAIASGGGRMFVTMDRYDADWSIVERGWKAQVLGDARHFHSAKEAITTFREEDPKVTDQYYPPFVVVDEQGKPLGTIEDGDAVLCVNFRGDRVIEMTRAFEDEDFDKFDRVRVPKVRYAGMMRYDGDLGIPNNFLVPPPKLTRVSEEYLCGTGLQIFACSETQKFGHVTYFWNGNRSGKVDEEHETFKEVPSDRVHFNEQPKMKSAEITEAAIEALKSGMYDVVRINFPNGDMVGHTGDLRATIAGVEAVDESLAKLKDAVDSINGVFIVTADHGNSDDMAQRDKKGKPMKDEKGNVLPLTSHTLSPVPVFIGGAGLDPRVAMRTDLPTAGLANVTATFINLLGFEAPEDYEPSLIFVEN
Sequence of Phosphoglycerate kinase, glycosomal (Trypanosoma brucei brucei) (P07378 whole entry, looked up): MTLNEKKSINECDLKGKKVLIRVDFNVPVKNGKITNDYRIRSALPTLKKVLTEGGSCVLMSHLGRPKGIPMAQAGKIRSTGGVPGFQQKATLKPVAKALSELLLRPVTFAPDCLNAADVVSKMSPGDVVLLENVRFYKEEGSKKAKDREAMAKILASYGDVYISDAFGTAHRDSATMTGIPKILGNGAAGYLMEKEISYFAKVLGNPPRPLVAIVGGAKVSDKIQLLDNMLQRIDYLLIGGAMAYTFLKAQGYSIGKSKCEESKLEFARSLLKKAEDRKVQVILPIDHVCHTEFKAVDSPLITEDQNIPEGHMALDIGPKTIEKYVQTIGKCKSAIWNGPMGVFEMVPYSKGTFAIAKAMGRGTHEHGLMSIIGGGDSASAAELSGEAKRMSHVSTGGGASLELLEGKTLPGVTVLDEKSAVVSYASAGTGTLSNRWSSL
Sequence of D(1A) dopamine receptor (Homo sapiens) (P21728 whole entry, looked up): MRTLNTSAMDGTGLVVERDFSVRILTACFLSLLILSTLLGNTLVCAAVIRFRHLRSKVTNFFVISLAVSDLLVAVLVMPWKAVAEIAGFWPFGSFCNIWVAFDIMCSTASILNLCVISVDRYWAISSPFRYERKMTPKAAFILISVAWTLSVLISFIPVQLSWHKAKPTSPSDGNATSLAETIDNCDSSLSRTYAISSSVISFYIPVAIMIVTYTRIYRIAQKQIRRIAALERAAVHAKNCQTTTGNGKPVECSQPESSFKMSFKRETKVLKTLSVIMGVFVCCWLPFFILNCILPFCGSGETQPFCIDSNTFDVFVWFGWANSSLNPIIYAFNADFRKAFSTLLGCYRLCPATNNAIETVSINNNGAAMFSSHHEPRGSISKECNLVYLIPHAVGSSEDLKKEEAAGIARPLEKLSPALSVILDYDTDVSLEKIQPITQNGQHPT
Sequence of Peptidyl-prolyl cis-trans isomerase NIMA-interacting 1 (Homo sapiens) (Q13526 whole entry, looked up): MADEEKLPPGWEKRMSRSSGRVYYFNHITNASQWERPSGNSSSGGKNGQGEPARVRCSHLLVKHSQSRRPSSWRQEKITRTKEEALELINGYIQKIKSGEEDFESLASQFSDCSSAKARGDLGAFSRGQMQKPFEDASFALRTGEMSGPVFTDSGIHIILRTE
Sequence of Transient receptor potential cation channel subfamily V member 1 (Homo sapiens) (Q8NER1 whole entry, looked up): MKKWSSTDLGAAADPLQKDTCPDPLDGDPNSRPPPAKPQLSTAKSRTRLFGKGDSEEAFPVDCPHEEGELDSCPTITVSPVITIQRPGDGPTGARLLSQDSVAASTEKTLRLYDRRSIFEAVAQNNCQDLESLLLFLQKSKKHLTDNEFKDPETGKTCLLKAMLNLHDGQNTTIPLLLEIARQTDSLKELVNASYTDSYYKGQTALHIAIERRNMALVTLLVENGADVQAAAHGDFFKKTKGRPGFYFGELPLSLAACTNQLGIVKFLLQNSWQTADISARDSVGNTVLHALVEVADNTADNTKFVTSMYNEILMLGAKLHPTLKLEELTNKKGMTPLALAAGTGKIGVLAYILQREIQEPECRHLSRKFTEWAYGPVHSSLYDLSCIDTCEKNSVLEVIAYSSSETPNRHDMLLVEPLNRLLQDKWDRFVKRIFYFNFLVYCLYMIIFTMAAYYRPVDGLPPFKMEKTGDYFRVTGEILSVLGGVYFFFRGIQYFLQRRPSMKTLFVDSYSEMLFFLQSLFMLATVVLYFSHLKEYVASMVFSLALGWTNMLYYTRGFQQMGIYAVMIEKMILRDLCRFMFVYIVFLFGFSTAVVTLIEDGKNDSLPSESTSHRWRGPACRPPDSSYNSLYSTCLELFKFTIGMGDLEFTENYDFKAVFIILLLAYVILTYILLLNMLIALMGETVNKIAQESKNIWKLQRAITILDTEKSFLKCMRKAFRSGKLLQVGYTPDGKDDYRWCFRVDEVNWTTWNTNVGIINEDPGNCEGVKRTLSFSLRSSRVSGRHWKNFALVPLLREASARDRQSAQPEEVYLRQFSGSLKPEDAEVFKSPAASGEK

Consider `O=C(O)Cc1ccc(O)c(O)c1`, for which the result in test [1], in test [2] and in test [9] was inactive. Also, the Potency entry in test [3], in test [4], in [5], in test [6], in test [8] and in [10] was “inactive” throughout. Also, the Potency result in test [11], in [12], in test [13], in test [14], in test [15] and in test [16] was “inactive” each time. In addition, the activation in [7] is 0.938% (inactive). In addition, the viability change in test [8] was determined as 9.81%.
Regarding `CCCC(=O)NCCc1c2n(c3ccc(OC)cc13)CCCc1ccccc1-2`, the result in test [1], in test [2] and in test [9] was inactive. The Potency result in test [3], in test [4], in test [5], in test [17], in test [10] and in [11] was “inactive” in each case. In addition, the Potency entry in test [12], in test [13] and in [14] was “inactive” throughout.
`COc1ccc(NC(=O)c2ccc(-c3ccc(-c4noc(C)n4)cc3C)cc2)cc1N1CCN(C)CC1`: the outcome in test [1] and in test [2] was inactive. Also, the Potency result in test [3], in test [4], in test [8], in test [10], in [11] and in test [12] was “inactive” each time. Also, the Potency result in test [13], in test [14] and in test [15] was “inactive” each time. Also, the values for the Potency in test [5], in [6] and in test [18] were 20 µM (active), 20.6 µM (active) and 22.4 µM (active), respectively. In addition, the activation in test [7] was 2.25% (inactive). The viability change in [8] is -8.26%.
As to `CCCn1c(=O)c2[nH]c(-c3ccc(S(=O)(=O)O)cc3)nc2n(CCC)c1=O`, the outcome in test [1], in [2] and in [9] was inactive. Moreover, the Potency entry in test [3], in test [4], in test [5], in test [17], in test [8] and in test [10] was “inactive” in each case. Moreover, the Potency entry in test [11], in test [12], in test [13], in test [14] and in test [18] was “inactive” throughout. Further, the activation in test [7] is 0.688% (inactive). In addition, in [8], the viability change is -4.01%.
As to `O=c1[nH]c(=O)c2nc3ccccc3nc2[nH]1`, the outcome in test [1] and in [2] was inactive. Besides, the Potency entry in test [3], in test [4], in test [5], in test [17], in test [8] and in [10] was “inactive” in each case. Further, the Potency entry in [11], in [13], in test [14], in test [16] and in [18] was “inactive” each time. In test [7], the activation is 3.81% (inactive). In [8], the viability change is -5.91%.
`Cc1nc(N=Nc2ccc(C(=O)O)cc2)c(COP(=O)(O)O)c(C=O)c1O`: the result in test [1], in test [2] and in [9] was inactive. For the same molecule, the Potency entry in test [3], in test [4], in test [5], in [6], in test [8] and in test [10] was “inactive” throughout. In addition, the Potency entry in test [11], in [13], in test [14] and in test [18] was “inactive” throughout. For the same molecule, in test [7], the activation was 0.125% (inactive). Moreover, in test [8], the viability change was -9.24%. Also, the Potency in test [12] was 26.9 µM (active); in test [15] it was 22.4 µM (active).
`NC(=O)c1ccccc1`: the outcome in test [1] and in test [2] was inactive. Further, the Potency entry in test [3], in [4], in [5], in test [6], in [10] and in test [11] was “inactive” in each case. In addition, the Potency result in test [12], in [13], in [14] and in test [15] was “inactive” in each case.
